# Laboratory results: the supplement of paper PMC6555819
# Tested on: RARb:RXRa (NR concentration 270 nM, RXRa partner concentration 90 nM)
# Assay: PBM binding z-score (relative to random genomic background probes); higher = stronger binding; sequences stand for … in GC…GCGATTGACAGCGTAGAATGAAGG
# In short: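 Binding z-scores were set against random background probes. The data came from custom Agilent 4×180K protein-binding microarrays carrying double-stranded probes with 34-nt variable regions, incubated 1 h with ligand-free nuclear receptor dimers. Partner-specific antibodies detected binding, and scanned fluorescence was regression-normalized.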
row,Sequence,PBM binding z-score
1,AGTCAGAGTTCAGGACGAGGTAACGTAAAGCACG,3.62
2,TCAGACAGGCGAAGGTAACTCAGGTACGCAGTCG,0.0079
3,CGCCCAAGGTCAGAGAGGTCAGTGAATGCCGAGT,5.09
4,GCATATAGGTAATACAAAGTGAAAGTCCGATTGT,-0.152
5,CGAACTAGATCATCCAGGACAGTGAATACATTGA,-0.2
6,CTACCAAGGTGAACAAGGTGGTTGATTACTATTC,1.43
7,ACATACGGGTCAACGAGGTTATAGCACGCGTATA,3.99
8,CGTCCAAGGTCAAGGTCAGTAAAAGAGACTCGAA,5.53
9,GCGACTGGGGCATCAGCAGGTAACCATAACTTAA,0.352
10,ATATGTAGATTAGCTGGGGTCATTCAGACTAGGC,2.59
11,ACTAGTTGGTCAGCTGAGGTCCCACACAATTCGG,0.921
12,AGAGTGAGGTTATACGTAGATCAGGGAAGAAAGT,1.78
13,GCTAGCAGGCCATTTGGGGCACTCAATGACGGGC,0.199
14,GCTAGTTGGTCAGGAAAAGGTCACACACCGGTCG,4.17
15,CCGACTGGGGCATAAGGTTACCACAAGCCAGCCC,1.73
16,ACTAGTTGGTCAGCAGAGGTCACACACAATTCGG,4.17
17,TCTTGTAGATCAAAGGTTAAAAAAGCCGAAGCCT,1.69
18,CCGACTGGTGCATAAGGTTACCATAAGCCAGCCC,0.928
